Measured values as given in PubChem BioAssay AID2221 (Broad Institute, 2009).
Several values for one entry are separate records, joined by “and”; a condition that tells them apart may be missing. Equal values may be shown once. Hit rate of the full screen: of about 290,000 compounds, about 2,200 (0.76%) were called active. The sample as a whole holds a higher share of actives than the screen did. A number with no mark means an inactive call. No stated cut-off is given here; in the data, active means inhibition above about 30%; inconclusive means no clear call, values can overlap the other calls; inactive means below that.

Each molecule was assayed against Protein RecA (Mycobacterium tuberculosis (strain ATCC 25618 / H37Rv)) (UniProt P9WHJ3) (assay: Mtb RecA intein splicing inhibitors, primary screen, biochemical, fluorescence, HTS (AID 2221;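 further: 0% = vehicle wells and 100% = reference inhibitor control wells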)). Conditions: cell-free RecA intein splicing, stronger effect = higher value, concentration not given here.
Protein RecA (Mycobacterium tuberculosis (strain ATCC 25618 / H37Rv)), sequence (P9WHJ3 whole entry, looked up): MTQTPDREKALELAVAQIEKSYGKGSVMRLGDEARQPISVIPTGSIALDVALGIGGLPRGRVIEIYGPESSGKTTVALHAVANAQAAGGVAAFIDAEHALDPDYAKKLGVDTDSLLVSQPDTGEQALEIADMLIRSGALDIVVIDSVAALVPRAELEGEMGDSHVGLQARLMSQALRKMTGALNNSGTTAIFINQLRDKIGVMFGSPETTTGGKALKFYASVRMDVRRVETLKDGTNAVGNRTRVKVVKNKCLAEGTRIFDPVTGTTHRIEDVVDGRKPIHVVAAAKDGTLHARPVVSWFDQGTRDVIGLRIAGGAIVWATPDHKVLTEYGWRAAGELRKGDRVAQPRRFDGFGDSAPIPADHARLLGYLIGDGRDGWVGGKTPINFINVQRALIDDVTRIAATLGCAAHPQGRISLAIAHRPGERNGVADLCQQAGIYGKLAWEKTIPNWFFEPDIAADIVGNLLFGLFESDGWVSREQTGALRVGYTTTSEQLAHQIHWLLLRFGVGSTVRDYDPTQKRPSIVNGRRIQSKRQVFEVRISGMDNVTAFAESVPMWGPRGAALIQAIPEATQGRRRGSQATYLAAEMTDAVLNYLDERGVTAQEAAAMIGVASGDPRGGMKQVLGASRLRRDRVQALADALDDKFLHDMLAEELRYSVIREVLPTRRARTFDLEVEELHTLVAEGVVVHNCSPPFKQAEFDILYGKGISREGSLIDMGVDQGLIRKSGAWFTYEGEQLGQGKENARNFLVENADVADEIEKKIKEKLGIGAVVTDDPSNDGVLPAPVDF

Q: For CC(Oc1cc2oc(=O)c3c(c2cc1Cl)CCCC3)C(=O)NCc1ccncc1 (centres undefined), which inhibition is on record?
A: The inhibition was 0.148%.

Q: Cn1cc(CCC(=O)NC2CC2)c2ccccc21 was tested. Which inhibition did it give?
A: Its inhibition is -0.418%.

Q: With COC(=O)c1nc(NC(=O)c2ccc(F)cc2)n[nH]1 as the molecule, how does the inhibition read?
A: Its inhibition is 22.9%.

Q: How did the inhibition turn out when Cc1cccc(OCC(=O)NCCNC(=O)c2cccnc2)c1 was run?
A: The inhibition was 4.34%.

Q: With Cc1ccc(Cl)cc1NC(=O)C1CCN(S(C)(=O)=O)CC1 as the molecule, how does the inhibition read?
A: The inhibition was 4.05%.

Q: O=S(N1CCCCCC1)C12CC3CC(CC(C3)C1)C2 (centres undefined) was tested. Which inhibition did it give?
A: The inhibition was -0.132%.

Q: With COC(=O)[C@H]1[C@H]2C[C@H]3c4[nH]c5ccccc5c4CCN3C[C@@H]2CC[C@@H]1O as the molecule, how does the inhibition read?
A: The inhibition was 0.605% and -6.9%.

Q: With CCOC(=O)Nc1sc(C(=O)N(C)C)c(C)c1C(=O)OCC as the molecule, how does the inhibition read?
A: Its inhibition is 1.54%.

Q: For Cc1ccc(C(=O)N/N=C\c2cc(Br)c(Br)o2)cn1, which inhibition is on record?
A: Its inhibition is 32% (active).

Q: Which inhibition does the source give for CCOC(=O)C1=C(c2ccc(OC)cc2)C(=O)c2ccccc2C1=O here?
A: The inhibition was 83.5% (active).

Q: How did the inhibition turn out when CCc1ccc2c(c1)cc(CN(C(=S)Nc1ccccc1Cl)C1CC1)c1nnnn12 was run?
A: Its inhibition is -0.332%.

Q: Which inhibition does the source give for O=C1C=CC(=O)N1c1ccc(N2CCCCC2)cc1 here?
A: The inhibition was 3.11%.

Q: How did the inhibition turn out when Cc1ccc(-c2nnc(Nc3ccc(C(=O)N(C)C)cc3)c3ccccc23)cc1S(N)(=O)=O was run?
A: The inhibition was -0.54%.

Q: For Cc1onc(-c2c(Cl)cccc2Cl)c1C(=O)NNC(=O)c1c(-c2c(Cl)cccc2Cl)noc1C, which inhibition is on record?
A: The inhibition was 0.133%.

Q: How did the inhibition turn out when COc1ccc(C2C(C#N)=C(N)Oc3n[nH]c(C)c32)cc1CN1CCN(c2ccc(F)cc2)CC1 (centres undefined) was run?
A: The inhibition was 49.8% (active).

Q: Which inhibition does the source give for COc1ccc(NC2=CC(=S)NC(C)(C)C2)cc1 here?
A: The inhibition was 1.09%.

Q: O=C(CCCN=C1NS(=O)(=O)c2ccccc21)OCC(=O)c1ccc(F)c(F)c1 was tested. Which inhibition did it give?
A: The inhibition was 0.337%.

Q: Which inhibition does the source give for CCC(C)NC(=O)CCCc1ccccc1 (centres undefined) here?
A: The inhibition was -3.16%.

Q: How did the inhibition turn out when Cc1ccc(SCC2=NNC(=O)C2)cc1 was run?
A: Its inhibition is 87.8% (active).

Q: With COc1ccc(/C=C2/C(=O)OCc3cc(OC)c(OC)cc32)c(OC)c1 as the molecule, how does the inhibition read?
A: Its inhibition is -0.742%.

Q: Which inhibition does the source give for COc1ccc(C(=O)NCCSc2ccccc2C)cc1 here?
A: Its inhibition is 3.07%.

Q: N#Cc1ccc(C2N=C(c3ccccc3)NO2)cc1 (centres undefined) was tested. Which inhibition did it give?
A: The inhibition was -0.394%.

Q: For O=C1/C(=C/c2ccc3c(c2)OCO3)CCC/C1=C\c1ccc2c(c1)OCO2, which inhibition is on record?
A: Its inhibition is 30.4% (active).

Q: With Cc1nn(C(C)(C)C)c(OC(=O)CC(C)C)c1S(=O)(=O)c1ccccc1 as the molecule, how does the inhibition read?
A: The inhibition was 8.28%.
